Shiga toxin inh: blocks Shiga toxin action in Vero cells; AID 2315; inhibition, % at 38.7 µM; Vero cells, Shiga toxin protein synthesis inhibition reporter; 290,000 compounds, 9.2% hits; in the data active = inhibition mostly above about 28%, no sharp cut-off; inactive = mostly below about 43%; note: 0% is about no effect
FBPA Giardia inh: blocks Giardia fructose-bisphosphate aldolase activity. A8B2U2. purified Giardia FBPA. Potency, µM (top dose mostly 59.6 µM), without a hit: top-dose activity, negative = inhibition, most hits filed as inhibitors. 290,000 compounds, 0.71% hits. AID 2451; note: potency is the fitted concentration of half-maximal effect; % is set by controls: 0 for no effect and ±100 for the full control effect; nearly all actives have a fitted effect of over 55% in size
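40 nM FBPA preincubated 10 min at RT with compound (up to 57.5 uM final), then substrate plus GAPDH/TPI/NAD/arsenate coupling and diaphorase/resazurin added. Fluorescence read after 20 min at RT, 525/598 nm.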
CHX counter: counter-screen for Shiga toxin inhibitors: cycloheximide protein synthesis inhibition | cell reporter, cycloheximide protein synthesis inhibition counterscreen | max response, % | 300,000 compounds, 12% hits; in the data active = max response mostly above about 13%, no sharp cut-off; inactive = mostly below about 14%; note: read at 38.3 µM for the half of the compounds with a filed dose; 0% is about no effect
Tb PYK inh: T. brucei pyruvate kinase inhibition; Q57TT1; TbPYK enzyme, Kinase-Glo Plus ATP luminescence, 45 min; Potency, µM (series often up to 76.8 µM), inactives show top-dose activity, negative = inhibition, usual class: inhibitors; 410,000 compounds, 0.12% hits; AID 624173; note: potency is the fitted concentration of half-maximal effect; % is set by controls: 0 for no effect and ±100 for the full control effect; nearly all actives have a fitted effect of over 50% in size
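Enzyme and substrate buffer are dispensed first and compound is pin-transferred. ADP at 130 uM final then starts the reaction, which runs 45 min at room temperature. Detection reagent is added for 10 min before luminescence is imaged.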
LmPK inh: inhibitors of Leishmania mexicana pyruvate kinase; purified LmPK, Kinase-Glo ATP luminescence, 1 h; AID 1721; Q27686; 290,000 compounds, 0.37% hits; Potency, µM (doses to about 57.5 µM), without a hit: at the top dose activity change, negative = inhibition, hits mostly inhibitors; note: potency is the fitted concentration of half-maximal effect; % is set by controls: 0 for no effect and ±100 for the full control effect
Target sequence (Q27686 whole entry, looked up): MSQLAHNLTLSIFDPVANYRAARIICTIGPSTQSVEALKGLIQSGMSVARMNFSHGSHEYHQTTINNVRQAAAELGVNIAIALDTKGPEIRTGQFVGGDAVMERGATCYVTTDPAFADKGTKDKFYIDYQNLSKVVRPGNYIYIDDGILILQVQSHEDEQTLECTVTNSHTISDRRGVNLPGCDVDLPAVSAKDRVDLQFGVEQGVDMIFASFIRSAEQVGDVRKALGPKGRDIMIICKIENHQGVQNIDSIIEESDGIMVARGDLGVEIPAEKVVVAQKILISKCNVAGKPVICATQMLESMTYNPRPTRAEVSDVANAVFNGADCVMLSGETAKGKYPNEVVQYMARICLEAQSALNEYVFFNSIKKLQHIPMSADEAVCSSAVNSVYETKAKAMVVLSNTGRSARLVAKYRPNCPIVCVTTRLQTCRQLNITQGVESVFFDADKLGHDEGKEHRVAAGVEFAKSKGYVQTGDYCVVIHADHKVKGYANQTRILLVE
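Screened at intermediate enzyme activity to detect both inhibitors and activators: LmPK at 0.1 nM, with a 0.5 nM enzyme column as activation reference. PEP 0.5 mM, ADP 0.1 mM; ATP detected by luminescence after 1 h.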
RE007 growth inh: less growth of the S. pombe RE007 Vpr strain; S. pombe RE007 Vpr strain, BacTiter-Glo ATP luminescence, 24 h; Potency, µM (series often up to 92.2 µM), inactives show at the top dose activity change, negative = less growth, hits mostly inhibitors; 360,000 compounds, 0.21% hits; active = well fitted falling curve with a large enough effect; inconclusive = small, poorly fitted or top-dose-only effect; inactive = no such curve, though single readings can be large or run the other way; note: potency is the fitted concentration of half-maximal effect; % is set by controls: 0 for no effect and ±100 for the full control effect; nearly all actives have a fitted effect of over 50% in size
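Fission yeast RE007 carrying one integrated HIV-1 vpr copy, seeded at OD 0.01 in PMG+AL medium with 23 nL pinned compound. Grown 24 h at 30 degrees; viability read by BacTiter-Glo luminescence after 5 min.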
* hit, by the source's call; ? = inconclusive; / = no result shown; [ ] = another dose, or the depositor's remark. This excerpt belongs to a sample that is enriched for hits. Unless noted, calls come from the whole dose curve; as a rule, active = well fitted curve in the direction sought with a large enough effect; inconclusive = small, poorly fitted or top-dose-only effect, or another doubt; inactive = no such curve, though single readings can be large; an effect the other way counts as inactive or inconclusive.

SMILES	Shiga toxin inh	FBPA Giardia inh	CHX counter	Tb PYK inh	LmPK inh	RE007 growth inh
O=C(COc1ccccc1)NNc1nc2c(F)cc(F)cc2s1	3.7	3.4%	9.6	0.2%	0.3%	8.3%
CCc1c(C)nc(N2CCN(c3ccc(Cl)cc3)CC2)[nH]c1=O	-16.5	12.3%	-0.8	-11.8%	-1.0%	2.9%
Cc1ccc(-c2nc(N/N=C/c3cccnc3)c3ccccc3n2)cc1	22.4	-9.2%	20.0*	-17.1%	-26.0%	?
O=c1[nH][nH]c2c1[C@H](CCc1cccc(Cl)c1)O[C@H](C1CCCC1)C2	/	/	/	3.2%	/	9.6%
O=C(NCc1ccco1)c1ccc(OCC2CCCO2)cc1 (stereo not drawn)	22.7	9.2%	20.2*	/	0.8%	-10.9%[3.69 µM]
COc1ccc(-c2cc(C(=O)NCCc3ccc(OC)c(OC)c3)c3ccccc3n2)cc1	/	/	/	-8.0%	/	/
CC(=O)NC1=NN(C(C)=O)C(C)(c2ccc(C)o2)S1 (stereo not drawn)	22.3	0.4%	18.9*	2.1%	-6.1%	-8.9%
COc1ccc(-c2oc3ccccc3c2C(=O)OCc2ccc(O)cc2)cc1	27.7*	-3.0%	24.3*	-7.0%	-0.1%	-7.7%
Nc1nnc(SCc2ccccc2Cl)s1	35.2	12.6%	23.5	-1.9%	1.0%	16.7%
COc1ccc(-c2cc3cccc(OC)c3oc2=O)cc1	63.8*	6.8%	27.7*	-1.4%	-16.8%	-17.3%
c1ccc(CCCCc2ccccn2)cc1	/	/	/	1.0%	/	5.0%
CCCCOc1ccc(Cn2c(=O)sc3ccccc32)cc1	/	/	/	2.0%	/	/
CC1(C)Cc2c(cnn2-c2ccc(F)cc2)C(NC(=O)c2ccc(=O)oc2)C1 (stereo not drawn)	57.2	/	22.4*	5.9%	-1.8%	6.0%
Cn1cc([N+](=O)[O-])c(C(=O)Nc2nc(-c3ccc(Cl)cc3)cs2)n1	-40.7	-0.2%	17.2*	0.2%	4.5%	-2.5%
N/C(=N\OC(=O)/C=C/c1ccc(Br)cc1)c1ccccn1	67.7*	3.1%	80.9*	-13.9%	-19.8%	1.3%
COc1ccc(NC(=O)C/C(C)=N/NC(=O)c2cccs2)c([N+](=O)[O-])c1	120.2*	-4.4%	60.9*	-3.1%	-1.4%	-5.1%
Fc1ccc(-c2cn3ccccc3n2)cc1	76.9	-3.8%	34.0*	-17.8%	-23.3%	-21.7%
CN(Cc1ccccc1)C(=O)C(=O)Nc1ccc2nc3n(c(=O)c2c1)CCCCC3	/	/	/	1.0%	/	/
CC(C)C(CC(=O)NCc1ccco1)c1ccco1 (stereo not drawn)	-2.0	-18.0%	1.0	-6.3%	5.7%	-2.8%
Fc1ccccc1-c1n[nH]c(=S)n1/N=C/c1c[nH]c2ccccc12	19.5	0.4%	-2.2	?	10µM*	0.9%
O=C(CCC(=O)N1CCN(c2ccc(F)cc2)CC1)N1CCN(c2ccc(F)cc2)CC1	-5.2	11.9%	-2.4	-0.5%	-2.5%	-0.6%
COc1cc(/C=N\NC(=O)c2cccc(Cl)c2)ccc1Oc1ccc([N+](=O)[O-])cn1	53.5*	-5.9%	17.3*	0.3%	-2.1%	5.4%
O=C(O)c1cc2c(o1)CCC/C2=N\O	-5.1	1.0%	-7.1	3.8%	3.1%	-4.3%
Cc1ccccc1CCNC(=O)c1cc2cc(S(=O)(=O)N3CCCCC3)ccc2n1C	/	/	/	2.2%	/	/
O=C(NN/C(=N/S(=O)(=O)c1ccc(Cl)cc1)c1ccccc1)c1ccc(O)cc1	56.2*	2.8%	67.0*	5.4%	-24.1%	-8.7%
SMILES	Shiga toxin inh	FBPA Giardia inh	CHX counter	Tb PYK inh	LmPK inh	RE007 growth inh
CCS(=O)(=O)c1ccc2oc(Nc3ccccc3Cl)nc2c1	79.8*	/	44.6*	-15.2%	-20.7%	-27.4%
Cc1ccc(O)c(C(=O)/C=C/c2ccc3c(c2)OCCCO3)c1	154.8*	15.1%	80.8*	-9.0%	-21.0%	6.0%
COCCN(C(=S)Nc1ccccc1C)C(C)c1ccco1 (stereo not drawn)	14.8	0.6%	-2.1	-7.3%	-1.9%	0.1%
O=C1CCCC/C1=C\Nc1ccc(C(=O)O)c(O)c1	62.1*	-14.4%	17.2*	-10.7%	-24.6%	10.6%
COc1cc(OC)cc(C(=O)NC(=S)Nc2ccc(NC(=O)c3ccco3)cc2)c1	1.5	-9.4%	-1.2	-10.9%	-1.6%	15.5%
COc1ccccc1C(=O)NC(=S)Nc1ccccc1N1CCCC1	30.9	/	27.6*	/	-16.4%	/
CC(C)Oc1cccc(C(=O)Nc2ccc(Br)cc2F)c1	106.6*	-0.3%	65.2*	2.6%	0.0%	3.8%
O=C(COC(=O)c1ccccc1O)NC12CC3CC(CC(C3)C1)C2	/	/	/	7.8%	/	0.1%
COc1ccc(Nc2nc(N)nc(CSC(=S)N3CCOCC3)n2)cc1	67.4*	-3.4%	39.1*	-3.4%	0.1%	-9.9%
Brc1ccc(-c2nc(-c3ccccn3)no2)o1	-6.2	7.4%	13.7*	-13.0%	31.6µM*	?
Cc1cc(C(=O)CSc2nnc(-c3ccc(F)cc3)o2)c(C)n1CC1CCCO1 (stereo not drawn)	15.1	-17.7%	9.8	-5.7%	-0.8%	-12.2%
O=C(N/N=C/c1c(O)n(CCC2=CCCCC2)c(=O)[nH]c1=O)c1ccccc1	20.6	-3.6%	26.8*	-10.1%	2.4%	7.2%
O=C(c1cc(-c2cccc(O)c2)on1)N1CCCC1	62.0*	-16.2%	37.4*	-5.5%	-11.3%	-11.9%
Nc1c(C(=O)N2CCCCC2)sc2nc3c(cc12)CCCC3	108.5*	-6.7%	49.8*	-21.7%	1.5%	0.5%
CCCN(CCC)C(=O)c1c(C)[nH]c(C(=O)OCC)c1C	1.9	0.3%	0.8	/	-1.7%	/
C=CCNc1nc2cc(-c3ccccc3C)sc2c(=O)n1C	/	/	/	-0.5%	/	-3.8%
COc1cc(-c2nc(-c3ccc(Br)o3)no2)cc(OC)c1OC	-1.3	2.1%	1.8	0.9%	8.4%	7.4%
CN1CCN(c2ccc(CNC(=O)c3ccco3)cc2)CC1	7.6	-0.7%	13.7	1.6%	-4.6%	-1.3%
O=C(CNc1cc(S(=O)(=O)N2CCOCC2)ccc1N1CCCC1)Nc1ccc(Cl)cc1	/	/	/	1.4%	/	-21.0%
Cc1ccc(S(=O)(=O)N/N=c2\sc3ccccc3n2C)cc1	-10.8	5.6%	-7.0	-6.1%	-2.4%	8.6%
CC(C)(C)n1cnc2cc(NCc3ccccc3Cl)ccc21	/	/	/	-0.5%	/	/
CCC(C)(C)c1ccc(OC(=O)c2cccnc2Cl)cc1	124.5*	-3.5%	38.2*	3.1%	-0.9%	15.8%
Cc1ccccc1CN1CCc2cc([N+](=O)[O-])ccc21	27.3	-2.7%	8.8	1.6%	-3.5%	-3.5%
CN(Cc1ccco1)C(=O)C1CCN(c2nnc(-n3cccc3)s2)CC1	21.1	1.7%	-3.8	-3.7%	-1.4%	1.6%

Screens (PubChem BioAssay)
